# Measurements taken from PubChem BioAssay (NCI).
# Compounds without any hit were thinned out: in the full panel of roughly 83,000, 20% have a hit.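 For each line, cells grew in 96-well plates with the test compound present at a single concentration for 48 hours.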 Active and inactive are the calls of the source. Rule for the calls: active = growth percent below 10; inactive = the rest.
# Test system: HL-60(TB) leukemia
# Assay: NCI-60 one-dose screen, 48 h (100 = growth as untreated, 0 = no growth, -100 = all killed)
# Settings: 10 µM unless noted
row,SMILES,growth
1,COc1ccc(Nc2nc(N)nc3c2CCN(Cc2ccc(OC)cc2OC)C3=O)cc1,59.1% (inactive)
2,COc1ccc(-c2ccc3cc(C(=O)Nc4ccc(O)c(C(=O)/C=C/c5cc(OC)c(OC)c(OC)c5)c4)ccc3c2)cc1,95.5% (inactive)
3,COc1ccc(-c2nc(SCC(C)C)nc(Nc3ccc([N+](=O)[O-])cc3)c2C#N)cc1,90.5% (inactive)
4,CCN(CC)c1ccc(/C=N/NC(=O)CSc2nc3ccccc3c(=O)n2CCc2ccc(S(N)(=O)=O)cc2)c(O)c1,-18.7% (active)
5,CC(C)(C)OC(=O)NC(CSCc1ccccc1)C(=O)ON1C(=O)CCC1=O (configuration not stated),70.9% (inactive)
6,CCOc1ccc(/C=C/C=N/NC(N)=S)cc1,42% (inactive)
7,COc1cc2nc(Nc3ccc(F)cc3)nc(N)c2cc1OC,79.4% (inactive)
8,O=C(Nc1nc(-c2ccccc2Cl)cs1)c1cc(-c2ccc(Br)cc2)nc2ccccc12,37.2% (inactive)
9,CN1C(=O)C2(SCC(C(=O)NCc3ccccc3)N2C(=O)C2CCCCC2)c2ccccc21 (configuration not stated),80.4% (inactive)
10,Cc1cc(O)c(C(C)C)cc1Cl,101% (inactive)
11,CC(=O)OC[C@H]1OC(Sc2sc(C(=O)c3ccc(C)cc3)c(N)c2-c2nc3ccccc3s2)[C@H](OC(C)=O)[C@@H](OC(C)=O)[C@@H]1OC(C)=O (some centres not stated),80% (inactive)
12,CC(=O)NCc1cc(C)c(C)cc1C,99.2% (inactive)
13,O=C(COc1cccc(/C=C2\Oc3ccccc3C2=O)c1)c1ccc([N+](=O)[O-])cc1,83.7% (inactive)
14,CCN(Cc1ccc(Cl)c(Cl)c1)c1ccc2nc(N)nc(N)c2c1C,-79.5% (active)
15,COc1cc(Cc2cc(-c3ccc(Cl)cc3)n[nH]c2=O)ccc1O,93.5% (inactive)
16,COc1cnc2c(c1)C(=O)c1c-2n(CCCN2CCN(CCO)CC2)c(=O)c2cc([N+](=O)[O-])ccc12,12.7% (inactive)
17,Cc1ccc(S(=O)(=O)N/N=C2\CCCc3ccccc32)cc1,80.4% (inactive)
18,O=S(=O)(c1ccc(N/N=C\c2ccccc2Cl)cc1)c1ccc(N/N=C/c2ccccc2Cl)cc1,74% (inactive)
19,C=C(C)[C@@H]1CC[C@]2(C(=O)n3ccnc3)CC[C@]3(C)[C@H](CC[C@@H]4[C@@]5(C)CCCNC(C)(C)[C@@H]5CC[C@]43C)[C@@H]12,-56.2% (active)

row,SMILES,growth
1,O=C(c1ccc(F)c(F)c1Nc1ccc(I)cc1F)N1CC(O)([C@@H]2CCCCN2)C1,-18.9% (active)
2,O=C(Nc1ccc(Nc2ccncc2)cc1)c1ccc([N+](=O)[O-])cc1,-75.2% (active)
3,COc1cc(C)ccc1Oc1nc(Nc2ccc(N3CCOCC3)cc2)ncc1N=Cc1cc(C(F)(F)F)cc(C(F)(F)F)c1,67.4% (inactive)
4,CCCCNC(=O)c1cc(NCc2cc(O)ccc2O)ccc1O,3.56% (active)
5,O=C(Nc1ccc2c(c1)C(=O)c1ccccc1-2)c1ccccc1,101% (inactive)
6,COC12CC(=O)C(C(C)=O)=C(O)C1(C)c1c(O)c(C)c(O)c(C(C)=O)c1O2 (configuration not stated),61.7% (inactive)
7,Cc1ccc2c(c1)C(C)Cc1c(ncnc1-n1cnc3cc(C)ccc31)N2C (configuration not stated),-22% (active)
8,COc1ccc(Nc2ncnc3c2c(SC)nn3-c2ccccc2)cc1,90.5% (inactive)
9,O=c1cc/c(=N\Nc2ccccc2)c(=O)/c1=N/Nc1ccccc1,138% (inactive)
10,CN(C)c1ccc(/C=N/N=C(\C#N)[S][Sn]([Cl])([c]2ccccc2)[c]2ccccc2)cc1,0.861% (active)
11,CC1=NN(c2ccccc2)C(=O)/C1=C\N1CC(=O)NC1=S,103% (inactive)
12,COc1ccc(C(O)c2cc3c(N)c(C(=O)Nc4ccc(Br)cc4)sc3nc2C)cc1 (configuration not stated),-41.5% (active)
13,Nc1nc(=O)n([C@H]2CC=C(CO)O2)cc1F,88% (inactive)
14,CC(=O)OCC(=O)O[C@@H]1C[C@]2(C(C)C)O[C@@]1(C)[C@@H]1CC[C@@H](C)[C@H]1[C@@H]2OC(=O)/C=C/c1ccccc1,82.6% (inactive)
15,Cc1cc(Cl)nc(N(CCCNc2ccnc3cc(Cl)ccc23)Cc2ccco2)n1,-35.9% (active)
16,CC(=O)OCCCCCCn1c2ccccc2c2c3c(c4c5ccccc5n(C)c4c21)C(=O)N(O)C3=O,41.2% (inactive)
17,Cc1ccc2c(NCCCN(C)C)c3c(C)nn(C)c3nc2c1,32.4% (inactive)
18,CC(C)(C)C1CCC(=NO)CC1 (configuration not stated),110% (inactive)
